Test results reported in PubChem BioAssay (Tox21).
Activity calls are given as the source filed them. Calls come from the whole dose curve; as a rule, active = well fitted curve in the direction sought with a large enough effect in the repeat runs; inconclusive = weak or mixed curves; inactive = flat fitted curve, though single readings scatter.

Experiment: qHTS assay to test for compound auto fluorescence at 460 nm (blue) in HepG2 cell free culture (AID 720685)
Conditions: Cell-free culture medium, blue autofluorescence 405/460 nm; series mostly up to 91.3 µM
Outline: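 Compound (23 nL) or DMSO pinned into cell-free MEM with 10% FBS; blue fluorescence read at 405/460 nm excitation/emission, expressed as auto-fluorescence equivalency to triamterene.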

SMILES | outcome
Oc1ccc(/C=C/c2cc(O)cc(O)c2)cc1 | inactive
O=C(c1ccccc1)c1ccccc1 | inactive
NC(N)=O | inactive
OCCc1ccccc1 | inactive
CCCC(O)C(CC)CO (configuration not stated) | inactive
CCCN(CCC)S(=O)(=O)c1ccc(C(=O)O)cc1 | inactive
Nc1ccc(S(=O)(=O)Nc2nccs2)cc1 | inactive
N=C(N)c1ccc(OCCCCCOc2ccc(C(=N)N)cc2)cc1 | inactive
NC(N)=NC(=O)c1nc(Cl)c(N)nc1N | inactive
O=C(O)c1[nH]n(-c2ccc(S(=O)(=O)O)cc2)c(=O)c1N=Nc1ccc(S(=O)(=O)O)cc1 | inactive
Cc1noc(NS(=O)(=O)c2ccc(N)cc2)c1C | inactive
CCCCOC(=O)CC(CC(=O)OCCCC)(OC(C)=O)C(=O)OCCCC | inactive
CC(O)CO (configuration not stated) | inactive
O=S(=O)(O)NC1CCCCC1 | inactive
Cc1cn([C@H]2C[C@H](N=[N+]=[N-])[C@@H](CO)O2)c(=O)[nH]c1=O | inactive

Experiment: qHTS assay to test for compound auto fluorescence at 535 nm (green) in HepG2 cell free culture (AID 720686)
Conditions: Cell-free medium, green autofluorescence 485/535 nm; series mostly up to 91.3 µM

SMILES | outcome
Cc1ccc(C)c(OCCCC(C)(C)C(=O)O)c1 | inactive
Nc1ccn([C@H]2CC[C@@H](CO)O2)c(=O)n1 | inactive
Oc1ccc(/C=C/c2cc(O)cc(O)c2)cc1 | inactive
Cc1ccc(S(=O)(=O)NC(=O)NN2CCCCCC2)cc1 | inactive
NC(=O)NC1NC(=O)NC1=O (configuration not stated) | inactive
CCCCCCCCCCCCCCCC(=O)O | inactive
CC(C)[C@@H]1CC[C@@H](C)C[C@H]1O | inactive
O=C(C1CCCCC1)N1CC(=O)N2CCc3ccccc3C2C1 (configuration not stated) | inactive
C1N2CN3CN1CN(C2)C3 | inactive
COc1c2occc2cc2ccc(=O)oc12 | inactive
O=C(c1ccccc1)c1ccccc1 | inactive
NC(N)=O | inactive
Cn1c(=O)c2[nH]cnc2n(C)c1=O | inactive
COc1ccc2[nH]cc(CCNC(C)=O)c2c1 | inactive
OCCc1ccccc1 | inactive
CCCC(O)C(CC)CO (configuration not stated) | inactive
CCCN(CCC)S(=O)(=O)c1ccc(C(=O)O)cc1 | inactive
Nc1ccc(S(=O)(=O)Nc2nccs2)cc1 | inactive

SMILES | outcome
O=C(O)C(=O)O | inactive
O=C(O)CCCCCCCC(=O)O | inactive
N=C(N)c1ccc(OCCCCCOc2ccc(C(=N)N)cc2)cc1 | inactive
O=NO | inactive
NC(N)=NC(=O)c1nc(Cl)c(N)nc1N | inactive
Cc1cc(=O)[nH]c(=S)[nH]1 | inactive
O=C(O)c1[nH]n(-c2ccc(S(=O)(=O)O)cc2)c(=O)c1N=Nc1ccc(S(=O)(=O)O)cc1 | inactive
NS(=O)(=O)c1cc(C(=O)O)c(NCc2ccco2)cc1Cl | inactive
Cc1noc(NS(=O)(=O)c2ccc(N)cc2)c1C | inactive
CCCCOC(=O)CC(CC(=O)OCCCC)(OC(C)=O)C(=O)OCCCC | inactive
CC(O)CO (configuration not stated) | inactive
O=C(O)c1cc(N=Nc2ccc(S(=O)(=O)Nc3ccccn3)cc2)ccc1O | inactive
CCCCC1C(=O)N(c2ccccc2)N(c2ccccc2)C1=O | inactive
CCCCC(CC)COC(=O)/C=C/c1ccc(OC)cc1 (configuration not stated) | inactive
NC(=O)c1ccccc1O | inactive
O=C(O)CS | inactive
O=S(=O)(O)NC1CCCCC1 | inactive
Cc1cn([C@H]2C[C@H](N=[N+]=[N-])[C@@H](CO)O2)c(=O)[nH]c1=O | inactive

Experiment: qHTS assay to test for compound auto fluorescence at 460 nm (blue) in HepG2 cells (AID 720687)
Conditions: autofluorescence 405/460 nm, 1 h; series mostly up to 91.3 µM
Outline: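 Blue-channel autofluorescence (Ex/Em 405/460 nm, triamterene-equivalent) was measured after 1 hr compound exposure at 37 C, 5% CO2. Cells were HepG2, plated overnight at 37 C in MEM plus 10% FBS.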

SMILES | outcome
Cc1ccc(C)c(OCCCC(C)(C)C(=O)O)c1 | inactive
Nc1ccn([C@H]2CC[C@@H](CO)O2)c(=O)n1 | inactive
Oc1ccc(/C=C/c2cc(O)cc(O)c2)cc1 | inactive
Cc1ccc(S(=O)(=O)NC(=O)NN2CCCCCC2)cc1 | inactive
NC(=O)NC1NC(=O)NC1=O (configuration not stated) | inactive
CCCCCCCCCCCCCCCC(=O)O | inactive
CC(C)[C@@H]1CC[C@@H](C)C[C@H]1O | inactive
O=C(C1CCCCC1)N1CC(=O)N2CCc3ccccc3C2C1 (configuration not stated) | inactive
C1N2CN3CN1CN(C2)C3 | inactive
COc1c2occc2cc2ccc(=O)oc12 | inactive
O=C(c1ccccc1)c1ccccc1 | inactive
NC(N)=O | inactive
Cn1c(=O)c2[nH]cnc2n(C)c1=O | inactive
COc1ccc2[nH]cc(CCNC(C)=O)c2c1 | inactive
OCCc1ccccc1 | inactive
CCCC(O)C(CC)CO (configuration not stated) | inactive
CCCN(CCC)S(=O)(=O)c1ccc(C(=O)O)cc1 | inactive
Nc1ccc(S(=O)(=O)Nc2nccs2)cc1 | inactive

SMILES | outcome
O=C(O)C(=O)O | inactive
O=C(O)CCCCCCCC(=O)O | inactive
N=C(N)c1ccc(OCCCCCOc2ccc(C(=N)N)cc2)cc1 | inactive
O=NO | inactive
NC(N)=NC(=O)c1nc(Cl)c(N)nc1N | inactive
Cc1cc(=O)[nH]c(=S)[nH]1 | inactive
O=C(O)c1[nH]n(-c2ccc(S(=O)(=O)O)cc2)c(=O)c1N=Nc1ccc(S(=O)(=O)O)cc1 | inactive
NS(=O)(=O)c1cc(C(=O)O)c(NCc2ccco2)cc1Cl | inactive
Cc1noc(NS(=O)(=O)c2ccc(N)cc2)c1C | inactive
CCCCOC(=O)CC(CC(=O)OCCCC)(OC(C)=O)C(=O)OCCCC | inactive
CC(O)CO (configuration not stated) | inactive
O=C(O)c1cc(N=Nc2ccc(S(=O)(=O)Nc3ccccn3)cc2)ccc1O | inactive
CCCCC1C(=O)N(c2ccccc2)N(c2ccccc2)C1=O | inactive
CCCCC(CC)COC(=O)/C=C/c1ccc(OC)cc1 (configuration not stated) | inactive
NC(=O)c1ccccc1O | inactive
O=C(O)CS | inactive
O=S(=O)(O)NC1CCCCC1 | inactive
Cc1cn([C@H]2C[C@H](N=[N+]=[N-])[C@@H](CO)O2)c(=O)[nH]c1=O | inactive
